From PubChem BioAssay AID1159580 (chemical genetic matrix, 2015)
The campaign covered roughly 5,500 compounds. About 2,000 (36%) were called active. Roughly 18% stayed inconclusive and do not appear here. No stated cut-off is given here; in the data, active means normalized growth mostly below about 0.91 (no sharp cut-off); inconclusive means no clear call, values can overlap the other calls; inactive means mostly above about 0.92. Some of the results follow.

Experiment: chemical genetic growth profiling, strain panel (AID 1159580);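 further: tested at 20 µM; growth read once vehicle control cultures reached saturation at 30 °C; 1 = growth at the plate median or of vehicle wells; lower values mean less growth of the strain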
Settings: growth OD

Measured: normalized growth

CC(C)(Sc1cc(C(C)(C)C)c(O)c(C(C)(C)C)c1)Sc1cc(C(C)(C)C)c(O)c(C(C)(C)C)c1
inactive: S. cerevisiae deletion strains, locus YJR075W, strain HOC1, active compounds read low 1.01 | S. cerevisiae deletion strains, locus YKL068W, active compounds read low 1.01 | S. cerevisiae deletion strains, locus YKL085W, strain MDH1 (second series), active compounds read low 1.05 | S. cerevisiae deletion strains, locus YKL085W, strain MDH1, active compounds read low 1.05 | S. cerevisiae deletion strains, locus YKL160W, strain elf1, active compounds read low 0.99 | S. cerevisiae deletion strains, locus YKL190W, strain CNB1, active compounds read low 1.01 | S. cerevisiae deletion strains, locus YKR001C, strain vps1, active compounds read low 1.02 | S. cerevisiae deletion strains, locus YKR026C, strain gcn3, active compounds read low 0.987 | S. cerevisiae deletion strains, locus YKR091W, strain srl3, active compounds read low 1.02 | S. cerevisiae deletion strains, locus YLL001W, strain dnm1, active compounds read low 0.996 | S. cerevisiae deletion strains, locus YLL026W, active compounds read low 1 | S. cerevisiae deletion strains, locus YLL041C, strain sdh2, active compounds read low 1.01 | S. cerevisiae deletion strains, locus YLR027C, strain aat2, active compounds read low 0.994 | S. cerevisiae deletion strains, locus YLR039C, strain RIC1, active compounds read low 1.02 | S. cerevisiae deletion strains, locus YLR058C, strain SHM2, active compounds read low 1.01 | S. cerevisiae deletion strains, locus YLR102C, strain apc9, active compounds read low 1.03 | S. cerevisiae deletion strains, locus YLR113W, strain HOG1, active compounds read low 1.01 | S. cerevisiae deletion strains, locus YLR221C, strain rsa3, active compounds read low 1.01 | S. cerevisiae deletion strains, locus YLR258W, strain gsy2, active compounds read low 1.01 | S. cerevisiae deletion strains, locus YLR262C, strain YPT6 (second series), active compounds read low 1 | S. cerevisiae deletion strains, locus YLR262C, strain YPT6, active compounds read low 1.01 | S. cerevisiae deletion strains, locus YLR268W, strain sec22, active compounds read low 1.09 | S. cerevisiae deletion strains, locus YLR320W, strain mms22, active compounds read low 1 | S. cerevisiae deletion strains, locus YLR330W, strain CHS5, active compounds read low 1.01 | S. cerevisiae deletion strains, locus YLR342W, strain FKS1 (second series), active compounds read low 0.992 | S. cerevisiae deletion strains, locus YLR342W, strain FKS1, active compounds read low 1 | S. cerevisiae deletion strains, locus YLR357W, strain rsc2, active compounds read low 0.997 | S. cerevisiae deletion strains, locus YLR370C, strain arc18, active compounds read low 1.01 | S. cerevisiae deletion strains, locus YLR371W, strain rom2, active compounds read low 1.01 | S. cerevisiae deletion strains, locus YLR384C, strain iki3, active compounds read low 0.99 | S. cerevisiae deletion strains, locus YLR418C, strain cdc73, active compounds read low 1.07 | S. cerevisiae deletion strains, locus YML016C, strain PPZ1, active compounds read low 0.999 | S. cerevisiae deletion strains, locus YML032C, strain rad52, active compounds read low 1.03 | S. cerevisiae deletion strains, locus YML120C, strain ndi1, active compounds read low 1 | S. cerevisiae deletion strains, locus YML124C, strain tub3, active compounds read low 1.02 | S. cerevisiae deletion strains, locus YMR058W, strain fet3, active compounds read low 1.02 | S. cerevisiae deletion strains, locus YMR078C, strain ctf18, active compounds read low 1.03 | S. cerevisiae deletion strains, locus YMR125W, strain sto1, active compounds read low 1 | S. cerevisiae deletion strains, locus YMR129W, active compounds read low 1.01 | S. cerevisiae deletion strains, locus YMR205C, strain PFK2, active compounds read low 1.01 | S. cerevisiae deletion strains, locus YMR223W, strain ubp8, active compounds read low 1.02 | S. cerevisiae deletion strains, locus YMR231W, strain pep5, active compounds read low 1 | S. cerevisiae deletion strains, locus YMR263W, strain SAP30, active compounds read low 1.03 | S. cerevisiae deletion strains, locus YMR307W, strain GAS1, active compounds read low 1.01 | S. cerevisiae deletion strains, locus YNL067W, strain RPL9B, active compounds read low 1.03 | S. cerevisiae deletion strains, locus YNL071W, strain lat1, active compounds read low 1.02 | S. cerevisiae deletion strains, locus YNL128W, strain TEP1, active compounds read low 1.03 | S. cerevisiae deletion strains, locus YNL153C, strain GIM3, active compounds read low 1.03 | S. cerevisiae deletion strains, locus YNL183C, strain NPR1, active compounds read low 0.899 | S. cerevisiae deletion strains, locus YNL209W, strain ssb2, active compounds read low 0.989 | S. cerevisiae deletion strains, locus YNL233W, strain BNI4, active compounds read low 1.02 | S. cerevisiae deletion strains, locus YNL248C, strain rpa49, active compounds read low 1.06 | S. cerevisiae deletion strains, locus YNL250W, strain rad50, active compounds read low 1.02 | S. cerevisiae deletion strains, locus YNL271C, strain bni1, active compounds read low 1.03 | S. cerevisiae deletion strains, locus YNL298W, strain CLA4, active compounds read low 1.02 | S. cerevisiae deletion strains, locus YNL307C, strain MCK1, active compounds read low 1.03 | S. cerevisiae deletion strains, locus YNL322C, strain KRE1 (second series), active compounds read low 1.01 | S. cerevisiae deletion strains, locus YNL322C, strain KRE1, active compounds read low 1.01 | S. cerevisiae deletion strains, locus YNR049C, strain mso1, active compounds read low 1 | S. cerevisiae deletion strains, locus YNR052C, strain pop2, active compounds read low 1.02 | S. cerevisiae deletion strains, locus YOL006C, strain TOP1, active compounds read low 1.11 | S. cerevisiae deletion strains, locus YOL012C, strain htz1 1.15 | S. cerevisiae deletion strains, locus YOL147C, strain pex11, active compounds read low 1.02 | S. cerevisiae deletion strains, locus YOR001W, strain rrp6, active compounds read low 1.02 | S. cerevisiae deletion strains, locus YOR061W, strain CKA2, active compounds read low 1.01 | S. cerevisiae deletion strains, locus YOR069W, strain VPS5, active compounds read low 0.987 | S. cerevisiae deletion strains, locus YOR070C, strain gyp1, active compounds read low 1 | S. cerevisiae deletion strains, locus YOR080W, strain dia2, active compounds read low 0.996 | S. cerevisiae deletion strains, locus YOR083W, strain WHI5, active compounds read low 0.998 | S. cerevisiae deletion strains, locus YOR106W, strain vam3, active compounds read low 0.98 | S. cerevisiae deletion strains, locus YOR136W, strain idh2, active compounds read low 1.03 | S. cerevisiae deletion strains, locus YOR144C, strain elg1, active compounds read low 1.01 | S. cerevisiae deletion strains, locus YOR184W, strain ser1, active compounds read low 1.03 | S. cerevisiae deletion strains, locus YOR231W, strain MKK1, active compounds read low 0.996 | S. cerevisiae deletion strains, locus YOR265W, strain rbl2, active compounds read low 0.997 | S. cerevisiae deletion strains, locus YOR270C, strain vph1, active compounds read low 1.05 | S. cerevisiae deletion strains, locus YOR290C, strain snf2, active compounds read low 1.01 | S. cerevisiae deletion strains, locus YOR316C, strain cot1, active compounds read low 1.03 | S. cerevisiae deletion strains, locus YPL051W, strain arl3, active compounds read low 0.988 | S. cerevisiae deletion strains, locus YPL055C, strain LGE1, active compounds read low 1.03 | S. cerevisiae deletion strains, locus YPL078C, strain atp4, active compounds read low 1.01 | S. cerevisiae deletion strains, locus YPL106C, strain sse1, active compounds read low 1.01 | S. cerevisiae deletion strains, locus YPL240C, strain hsp82, active compounds read low 1.03 | S. cerevisiae deletion strains, locus YPL241C, strain CIN2, active compounds read low 1.01 | S. cerevisiae deletion strains, locus YPL256C, strain CLN2, active compounds read low 1.03 | S. cerevisiae deletion strains, locus YPR119W, strain clb2, active compounds read low 1.01 | S. cerevisiae deletion strains, locus YPR141C, strain kar3, active compounds read low 1.02 | S. cerevisiae deletion strains, locus YPR163C, strain tif3, active compounds read low 1.02 | S. cerevisiae deletion strains, locus YPR167C, strain met16, active compounds read low 1.02 | S. cerevisiae deletion strains, strain wtn01, active compounds read low 1.02 | S. cerevisiae strains, strain wild type, active compounds read low 1.02
